Records with an inconclusive call do not appear. Entries that show only a call come without a potency. Active and inactive are the calls of the source. Calls follow the shape of the dose curve; as a rule, active = well fitted curve in the direction sought with a large enough effect; inconclusive = small, poorly fitted or top-dose-only effect, or another doubt; inactive = no such curve, though single readings can be large; an effect the other way counts as inactive or inconclusive.
System: not listed separately
Experiment: Validation qHTS assay for inhibitors of Activation Induced Cytidine Deaminase (AID): UDG Counterscreen signal (AID 1347427)
Conditions: biochemical UDG counterscreen, fluorescence signal; series mostly up to 115 µM
In short: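 Fluorescence at 560 nm excitation, 665 nm emission reports UDG signal after 250 mM NaOH (2x) addition and 30 min. Enzymes (AID 1 uM, UDG 2 U/mL, at 4/3x) preincubated 10 min with compound, then 4 h with 4x 250 nM DJC20/DJC23 substrate at room temperature.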

Row | Compound | Potency
1 | CCCCCCCCCCCCCCCCCCNC(=O)OCC(COP(=O)([O-])OCC[n+]1ccsc1)OC (stereo not given) | inactive
2 | O=C(O)[C@@H]1C[C@H](C(=O)O)N1 | inactive
3 | N#C/C(=C\c1ccc(O)c(O)c1)C(=O)NCCCc1ccccc1 | inactive
4 | C[N+](C)(CCCCCC[N+](C)(C)CCCN1C(=O)c2cccc3cccc(c23)C1=O)CCCN1C(=O)c2cccc3cccc(c23)C1=O | inactive
5 | CC(COc1ccc(/C=C/c2ccccc2)cc1)[N+](C)(C)C (stereo not given) | inactive
6 | CCCC1(C)C(C#N)(C#N)C1(C#N)C#N | inactive
7 | O=C(O)CC1CC(c2ccccc2)=NO1 (stereo not given) | inactive
8 | CN1CCC[C@H]1c1cccnc1 | inactive
9 | O=c1[nH]c2cc(Cl)c(Cl)cc2[nH]c1=O | inactive
10 | O=C(O)/C=C/C(O)c1ccc(Cl)cc1 (stereo not given) | inactive
11 | CCCCC/C=C\CC(O)/C=C/c1cccc(CC(O)CCCCO)n1 (stereo not given) | inactive
12 | CCCCCCCCCCCCCCCC(=O)NCC(COP(=O)([O-])OCC[N+](C)(C)C)OCC (stereo not given) | inactive
13 | Nc1ncnc2c1c(I)cn2[C@@H]1C[C@H](N)[C@@H](O)[C@H]1O | inactive
14 | O=C(O)[C@@H]1C[C@@H](C(=O)O)N1 | inactive
15 | NCCNC(=O)c1ncsc1-c1cccc(F)c1 | inactive
16 | C[C@@H](NC(=O)/C(C#N)=C/c1ccc(O)c(O)c1)c1ccccc1 | inactive
17 | CN(C)CCCO[C@@H]1[C@H]2OC(C)(C)O[C@H]2O[C@@H]1[C@H](O)CO | inactive
18 | C=CC(=O)c1ccc(CCCCCC)cc1 | inactive
19 | O=C1O/C(=C/Br)CCC1c1cccc2ccccc12 (stereo not given) | inactive

Biological target: Single-stranded DNA cytosine deaminase (Homo sapiens) (UniProt Q9GZX7)
Experiment: Validation qHTS assay for inhibitors of Activation Induced Cytidine Deaminase (AID): AID signal (AID 1347429); also: potency is read from the fitted curve at half-maximal effect
Conditions: Recombinant AID, FRET ssDNA deamination with UDG, fluorescence; series mostly up to 115 µM
In short: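 Compounds (up to 114 uM final) are tested against AID plus UDG using DJC20/DJC23 FRET substrate. Reactions incubate 4 hr at room temperature, receive NaOH for 30 min, and are read at Ex 540/Em 590 nm.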

Chain of Single-stranded DNA cytosine deaminase (Homo sapiens) (Q9GZX7 whole entry, looked up): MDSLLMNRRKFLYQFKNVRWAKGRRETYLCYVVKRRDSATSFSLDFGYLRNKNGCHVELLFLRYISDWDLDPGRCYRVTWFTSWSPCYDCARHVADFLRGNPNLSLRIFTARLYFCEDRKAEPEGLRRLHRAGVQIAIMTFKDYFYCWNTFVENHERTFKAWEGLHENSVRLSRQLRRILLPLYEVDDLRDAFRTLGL

Row | Compound | Potency
20 | CCCCCCCCCCCCCCCCCCNC(=O)OCC(COP(=O)([O-])OCC[n+]1ccsc1)OC (stereo not given) | inactive
21 | O=C(O)[C@@H]1C[C@H](C(=O)O)N1 | inactive
22 | N#C/C(=C\c1ccc(O)c(O)c1)C(=O)NCCCc1ccccc1 | inactive
23 | C[N+](C)(CCCCCC[N+](C)(C)CCCN1C(=O)c2cccc3cccc(c23)C1=O)CCCN1C(=O)c2cccc3cccc(c23)C1=O | 1410 nM (active)
24 | CCCC1(C)C(C#N)(C#N)C1(C#N)C#N | inactive
25 | O=C(O)CC1CC(c2ccccc2)=NO1 (stereo not given) | inactive
26 | CN(C)c1nc2c(Br)c(Br)c(Br)c(Br)c2[nH]1 | inactive
27 | CN1CCC[C@H]1c1cccnc1 | inactive
28 | O=c1[nH]c2cc(Cl)c(Cl)cc2[nH]c1=O | inactive
29 | O=C(O)/C=C/C(O)c1ccc(Cl)cc1 (stereo not given) | inactive
30 | CCCCC/C=C\CC(O)/C=C/c1cccc(CC(O)CCCCO)n1 (stereo not given) | inactive
31 | CCCCCCCCCCCCCCCC(=O)NCC(COP(=O)([O-])OCC[N+](C)(C)C)OCC (stereo not given) | inactive
32 | Nc1ncnc2c1c(I)cn2[C@@H]1C[C@H](N)[C@@H](O)[C@H]1O | inactive
33 | O=C(O)[C@@H]1C[C@@H](C(=O)O)N1 | inactive
34 | NCCNC(=O)c1ncsc1-c1cccc(F)c1 | inactive
35 | C[C@@H](NC(=O)/C(C#N)=C/c1ccc(O)c(O)c1)c1ccccc1 | inactive
36 | CN(C)CCCO[C@@H]1[C@H]2OC(C)(C)O[C@H]2O[C@@H]1[C@H](O)CO | inactive
37 | C=CC(=O)c1ccc(CCCCCC)cc1 | inactive
38 | O=C1O/C(=C/Br)CCC1c1cccc2ccccc12 (stereo not given) | inactive

System: not listed separately
Experiment: Primary qHTS for inhibitors of La Crosse Virus (LACV) - induced cell death in SH-SY5Y cells (AID 1508616);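 also: top concentration of the series differs between compounds; higher means more rescue of cells from virus-induced death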
Conditions: SH-SY5Y LACV cytopathicity rescue, ATP luminescence, 6 d; series mostly up to 9.63 µM
In short: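 Screening measures cell viability in LACV-infected SH-SY5Y cultures. Compound was added before virus (0.01 MOI), and ATP was detected by luminescence 6 days later.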

Row | Compound | Potency
39 | CCCCCCCCCCCCCCCCCCNC(=O)OCC(COP(=O)([O-])OCC[n+]1ccsc1)OC (stereo not given) | inactive
40 | O=C(O)[C@@H]1C[C@H](C(=O)O)N1 | inactive
41 | C[N+](C)(CCCCCC[N+](C)(C)CCCN1C(=O)c2cccc3cccc(c23)C1=O)CCCN1C(=O)c2cccc3cccc(c23)C1=O | inactive
42 | CC(COc1ccc(/C=C/c2ccccc2)cc1)[N+](C)(C)C (stereo not given) | inactive
43 | O=C(O)CC1CC(c2ccccc2)=NO1 (stereo not given) | inactive
44 | CN(C)c1nc2c(Br)c(Br)c(Br)c(Br)c2[nH]1 | inactive
45 | CN1CCC[C@H]1c1cccnc1 | inactive
46 | O=c1[nH]c2cc(Cl)c(Cl)cc2[nH]c1=O | inactive
47 | O=C(O)/C=C/C(O)c1ccc(Cl)cc1 (stereo not given) | inactive
48 | CCCCC/C=C\CC(O)/C=C/c1cccc(CC(O)CCCCO)n1 (stereo not given) | inactive
49 | CCCCCCCCCCCCCCCC(=O)NCC(COP(=O)([O-])OCC[N+](C)(C)C)OCC (stereo not given) | inactive
50 | Nc1ncnc2c1c(I)cn2[C@@H]1C[C@H](N)[C@@H](O)[C@H]1O | inactive
51 | O=C(O)[C@@H]1C[C@@H](C(=O)O)N1 | inactive
52 | NCCNC(=O)c1ncsc1-c1cccc(F)c1 | inactive
53 | C[C@@H](NC(=O)/C(C#N)=C/c1ccc(O)c(O)c1)c1ccccc1 | inactive
54 | O=C(O)c1cc(=O)c2ccccc2[nH]1 | inactive
55 | CN(C)CCCO[C@@H]1[C@H]2OC(C)(C)O[C@H]2O[C@@H]1[C@H](O)CO | inactive
56 | CC(C)NCC(O)COc1cccc2ccccc12 (stereo not given) | inactive
57 | C=CC(=O)c1ccc(CCCCCC)cc1 | inactive

Biological target: Calcium and integrin-binding protein 1 (Homo sapiens) (UniProt Q99828)
Experiment: Validation qHTS for Identification of Calcium Integrin Binding protein 1 (CIB1) Competitor (AID 1508618)
Conditions: CIB1-GST / FITC-alphaIIb peptide fluorescence polarization; series mostly up to 114 µM
In short: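 CIB1-GST (1 uM final) in 5 mM HEPES pH 7.4, 125 mM NaCl, 5 mM CaCl2, 0.01% Tween20 was preincubated 15 min at room temperature with compound (up to 114 uM), then FITC-alphaIIb peptide (100 nM) added for 15 min; fluorescence polarization read.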

Chain of Calcium and integrin-binding protein 1 (Homo sapiens) (Q99828 whole entry, looked up): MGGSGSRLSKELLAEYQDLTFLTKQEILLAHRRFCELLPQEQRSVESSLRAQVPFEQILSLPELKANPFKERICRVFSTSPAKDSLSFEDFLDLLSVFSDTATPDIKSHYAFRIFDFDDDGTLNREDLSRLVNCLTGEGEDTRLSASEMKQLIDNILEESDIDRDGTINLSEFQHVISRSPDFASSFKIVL

Row | Compound | outcome
58 | Cc1cn([C@H]2CC(N=[N+]=[N-])[C@@H](CO)O2)c(=O)[nH]c1=O (stereo not given in full) | inactive
59 | O=C(O)c1cc(=O)c2ccccc2[nH]1 | inactive
60 | CC(C)NCC(O)COc1cccc2ccccc12 (stereo not given) | inactive

— PubChem BioAssay (NCATS)
